Assay outcomes: PubChem, National Center for Advancing Translational Sciences (NCATS)
In the library only some 18% were active in any assay of this set; here they are far more common.
RORg inh – qHTS for inhibitors of ROR gamma transcriptional activity; Drosophila S2 Gal4-RORgamma UAS-luciferase reporter, 20 h; Potency, µM (titrated, usually from 53.6 µM), without a hit: at the top dose activity change, negative = inhibition, actives largely listed as inhibitors; 5.4% of 310,000 active; AID 2551, 2010; also: potency is read from the fitted curve at half-maximal effect; nearly all actives have a fitted effect of over 60% in size
Target sequence (P51450 whole entry, looked up, the tested form may be a part): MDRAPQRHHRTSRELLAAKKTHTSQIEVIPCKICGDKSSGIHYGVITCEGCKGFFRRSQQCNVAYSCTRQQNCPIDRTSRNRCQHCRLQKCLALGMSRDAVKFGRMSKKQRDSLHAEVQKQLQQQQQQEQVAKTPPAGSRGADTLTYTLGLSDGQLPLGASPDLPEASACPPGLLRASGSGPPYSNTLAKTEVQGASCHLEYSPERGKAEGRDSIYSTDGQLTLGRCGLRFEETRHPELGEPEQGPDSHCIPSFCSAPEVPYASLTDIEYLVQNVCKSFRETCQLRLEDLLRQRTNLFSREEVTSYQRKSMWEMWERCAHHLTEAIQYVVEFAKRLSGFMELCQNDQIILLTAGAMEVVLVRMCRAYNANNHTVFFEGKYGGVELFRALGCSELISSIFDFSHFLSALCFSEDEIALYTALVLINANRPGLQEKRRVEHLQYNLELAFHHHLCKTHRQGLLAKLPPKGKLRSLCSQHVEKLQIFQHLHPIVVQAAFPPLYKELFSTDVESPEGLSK
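Compounds are pin-transferred onto Drosophila Schneider cells expressing a copper-inducible Gal4–ROR gamma transactivation domain fusion. After 1 hr, copper sulfate is added to 700 uM final; luciferase is read 20 hr later.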
TDP1 cell CPT – qHTS for Inhibitors of human tyrosyl-DNA phosphodiesterase 1 (TDP1): qHTS in cells in presence of CPT. chicken DT40 Tdp1-/-;hTDP1 cells + 20 nM CPT, ATP luminescence, 48 h. Potency, µM (series often up to 46.2 µM), without a hit: top-dose activity change, negative = growth inhibition, actives largely listed as inhibitors. 12% of 420,000 active; also: potency is read from the fitted curve at half-maximal effect; nearly all actives have a fitted effect of over 55% in size
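Cell growth measured by CellTiter-Glo luminescence after a minimum 48 h, 37 C compound exposure with 20 nM CPT in Tdp1-knockout DT40 cells stably expressing hTDP1, seeded 400/well; qHTS titration format.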
VP16 counter – VP16 counterscreen qHTS for inhibitors of ROR gamma transcriptional activity | Drosophila S2 Gal4-VP16 UAS-luciferase, luminescence, 20 h | Potency, µM (highest dose often 53.6 µM), without a hit: at the top dose activity, negative = inhibition, actives largely listed as inhibitors | 3.5% of 310,000 active;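 also: Gal4-VP16 expression switched on by copper sulfate through the metallothionein promoter; potency is read from the fitted curve at half-maximal effect; nearly all actives have a fitted effect of over 50% in size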
TDP1 cell noCPT – qHTS for Inhibitors of human tyrosyl-DNA phosphodiesterase 1 (TDP1): qHTS in cells in absence of CPT | Potency, µM (top dose mostly 46.2 µM), inactives show at the top dose activity change, negative = growth inhibition, most hits filed as inhibitors | 15% of 420,000 active | AID 686978, 2013 | DT40 Tdp1-/- hTDP1 cells, no CPT, ATP luminescence, 48 h; also: potency is read from the fitted curve at half-maximal effect; nearly all actives have a fitted effect of over 55% in size
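Cells were dispensed at 400 per well, compounds added by pin tool, plates incubated ≥48 hr at 37 °C, then CellTiter-Glo added for 30 min at room temperature before luminescence reading. Line: DT40 Tdp1-/- complemented with hTDP1; camptothecin omitted.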
IL1B secr inh – qHTS for Inhibitors of Inflammasome Signaling: IL-1-beta AlphaLISA Primary Screen; AID 743279, 2014; activity change, % at 57.5 µM; THP-1 LPS/ATP IL-1B secretion, AlphaLISA, 16 h; stronger effect = lower value; 4.7% of 360,000 active; in the data active = activity change below about -50%; inconclusive = mostly about -30% to -49%
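THP-1 cells pretreated 1 hr with compounds (up to 57.5 uM final), then stimulated with LPS (250 ng/mL final) plus ATP (1.25 mM final); secreted IL-1B measured by AlphaLISA after 16 hr, decreased signal indicating inhibition.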
LDHA inh – qHTS assay for inhibitors of human lactate dehydrogenase. purified LDHA, NADH/diaphorase-resazurin fluorescence; stronger effect = lower value. 0.15% of 480,000 active. L-lactate dehydrogenase A chain (Homo sapiens), P00338. activity change, % (values are at about 110 or 230 µM). AID 1347041, 2019; in the data active = activity change below about -30%; inconclusive = mostly about -25% to -30%;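 also: plate controls were DMSO wells for no effect and wells without enzyme for full effect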
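Enzyme activity of human lactate dehydrogenase 5 (2 nM; 0.06 mM NADH, 0.2 mM pyruvate, 5 min, RT) is measured via a resazurin/diaphorase fluorescence readout of residual NADH.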
* marks the source's active call; other numbers are inactive results; ? = inconclusive; nt = not tested or not shown; [ ] = another dose, or the depositor's remark. Unless noted, calls follow the shape of the dose curve; as a rule, active = well fitted curve in the direction sought with a large enough effect; inconclusive = small, poorly fitted or top-dose-only effect, or another doubt; inactive = no such curve, though single readings can be large; an effect the other way counts as inactive or inconclusive. Unless noted, % is scaled to controls: 0 for no effect and ±100 for the full control effect.

SMILES | RORg inh | TDP1 cell CPT | VP16 counter | TDP1 cell noCPT | IL1B secr inh | LDHA inh
Cc1oc(-c2ccccc2)nc1CC(=O)Nc1cc(Cl)c(N)c(Cl)c1 | nt | nt | nt | nt | nt | -12
COc1cc2nc(SCC(=O)Nc3ccccc3C)n3nc(CCn4c(C)nc5ccccc54)nc3c2cc1OC | nt | 2.9µM* | nt | 3.3µM* | nt | -7
CCC(c1nnnn1C1CCCCC1)N(Cc1ccco1)Cc1cc2ccc(OC)cc2[nH]c1=O (stereo unspecified) | 1% | ? | -16% | 16µM* | -58* | 1
CN1CCN(S(=O)(=O)c2ccc(N3CCN(c4cccc(Cl)c4)CC3)nc2)CC1 | nt | nt | nt | nt | nt | 5
CCN(c1ccccc1)c1nnc(NC(=O)Nc2cc(Cl)ccc2OC)s1 | nt | nt | nt | nt | nt | 2
Cc1ccc(C)c(-n2c(-c3ccc(Br)cc3)csc2=NC(=O)c2ccccc2F)c1 | ? | 12µM* | -7% | 4.6µM* | 14 | 0
COc1ccccc1N(C)S(=O)(=O)c1ccc(C(=O)Nc2c(C)cccc2C)cc1 | nt | nt | nt | nt | nt | 3
Cn1c(=O)c(C(=S)NC(=O)C2CC2)c(N)n(Cc2ccccc2)c1=O | 1.3µM* | nt | 1µM* | nt | nt | nt
Cc1ccc(C)c(CN2C(=O)CSc3ccc(C(=O)NCc4ccc(F)cc4)cc32)c1 | nt | 16µM* | nt | ? | nt | 1
COc1cc(C(=O)NCC(=O)N/N=C/c2ccco2)cc(OC)c1OC | -23% | 1% | -5% | 14% | -3 | -6
CC(C)CCn1c(/C=C/c2ccccc2)nc2ccccc21 | nt | 16µM* | nt | 12µM* | nt | -2
CC1(C)CC2CN(C(=O)Cc3ccccc3)C(C)(C2)C1 (stereo unspecified) | 2% | ? | 4% | 16µM* | -2 | -1
Cc1cccc(Cl)c1NC(=S)NCCc1ccccn1 | ? | 0% | ? | -4% | -3 | 5
CCN(c1ccccc1)S(=O)(=O)c1ccc(Cl)c(C(=O)N(CC2CCCO2)C2CCS(=O)(=O)C2)c1 (stereo unspecified) | 31% | ? | -2% | 21µM* | -11 | -4
CC(Sc1nc2ccccc2c(=O)n1C)C(=O)Nc1ccc2c(c1)OCCO2 (stereo unspecified) | nt | 8.2µM* | nt | 4.1µM* | 22 | -7
O=[N+]([O-])c1ccc(NC2CCN(Cc3ccccc3)CC2)c([N+](=O)[O-])c1 | 3% | ? | 15% | 21µM* | -3 | -3
COc1ccc(-n2ncc3c(N4CCCCC4)ncnc32)cc1 | 5µM* | ? | 2µM* | ? | -8 | 3
COc1ccc(/C=C/C(=O)c2ccc(C)cc2)cc1OC | nt | nt | nt | nt | nt | 5
CCc1ccccc1NCC(=O)Nc1ccc(C#N)cc1 | nt | nt | nt | nt | nt | 7
O=C(CSc1nc2ccccc2s1)Nc1cc(C(F)(F)F)cc(C(F)(F)F)c1 | nt | nt | nt | nt | nt | 14
CCCCCNC(=O)C(c1cccc2ccccc12)n1c(=O)c(-c2cc3ccccc3[nH]2)nc2ccccc21 (stereo unspecified) | nt | ? | nt | ? | 58 | 2
C[C@@]12C(=O)Nc3ccc(Br)cc3C(=O)N1[C@H]1c3cc(Br)ccc3OC[C@@H]1[C@@H]2c1ccccc1 | nt | 18µM* | nt | 15µM* | -20 | -19
O=C(Nc1c(-c2cc(=O)oc3ccc(Cl)cc23)oc2ccccc12)C1CC1 | nt | nt | nt | nt | nt | -1
NCC1CCN(Cc2ccco2)C1 (stereo unspecified) | nt | nt | nt | nt | nt | 2
O=C(Cc1ccc(-c2ccccc2)cc1)NCc1cccnc1 | 29% | 2.9µM* | 4% | 6.5µM* | 12 | -4
SMILES | RORg inh | TDP1 cell CPT | VP16 counter | TDP1 cell noCPT | IL1B secr inh | LDHA inh
COc1cccc(/C=C/C(=O)OCC(=O)N2c3ccccc3CC2C)c1OC (stereo unspecified) | nt | 3% | nt | 4% | 10 | 1
CCOC(=O)c1cccc(NC(=O)CCc2nc3c(C)nn(-c4ccc(C)cc4)c3n(CC)c2=O)c1 | nt | nt | nt | nt | nt | 3
c1ccc2c(C[C@@H]3CNCCN3CCCCC3CCCCC3)cccc2c1 | nt | ? | nt | ? | -16 | 4
CCCCN(CCCC)/C(N)=N/c1nc(C)cc(C)n1 | -42% | 23µM* | 0% | ? | 8 | -2
CCOc1ccc(CCNC(=O)c2cn(-c3cccc(OC)c3)c(=O)c3ccccc23)cc1 | nt | ? | nt | 21µM* | nt | -5
Fc1ccc(CCNC(=S)Nc2ccc(Nc3ccccc3)cc2)cc1 | nt | nt | nt | nt | nt | -1
CCCNC(=O)c1cccc(CNCc2cccnc2)c1 | nt | nt | nt | nt | nt | 3
Cc1ccc(C(=O)OCC(=O)Nc2ccccc2N2CCCC2=O)c(O)c1 | nt | nt | nt | nt | nt | -5
S=C(NCC1CCCO1)N1CCN(c2nc(-c3ccc(Cl)cc3)cs2)CC1 (stereo unspecified) | ? | 16µM* | ? | 15µM* | -68* | -5
Cc1cc(NC(=O)CCN2C(=O)c3ccccc3C2=O)no1 | 9% | -9% | -22% | -8% | -4 | -9
COc1ccc(Cl)cc1C(=O)N(C1CCCCC1)C1CCCCC1 | nt | nt | nt | nt | nt | 10
C[C@H](CO)N1C[C@H](C)[C@H](CN(C)Cc2ccccc2)Oc2ccc(NC(=O)Nc3ccc(F)cc3)cc2C1=O | nt | ? | nt | ? | -16 | 2
Cc1ccc(C(CNC(=O)c2ccco2)N2CCC(C)CC2)o1 (stereo unspecified) | nt | nt | nt | nt | nt | 3
CC(=O)c1cccc(NC(=O)C2CCN(c3ncnc4c3nc3n4CCCCC3)CC2)c1 | nt | ? | nt | ? | nt | -1
Cc1ccc(NC(=O)CSc2nc3ccccc3c(=O)n2CCCN2CCCCC2)cc1Cl | ? | 21µM* | ? | 21µM* | -87* | -1
COCOCCn1cc(CN2CCS(=O)(=O)N(Cc3ccc(-c4ccc(OC)cc4)cc3)C(C)C2=O)nn1 (stereo unspecified) | nt | 21µM* | nt | 12µM* | -3 | -7
COc1ccc(CNC(=O)CSc2cc(=O)n(C)c3ccccc23)cc1 | 0% | ? | -3% | 16µM* | -23 | -2
Cc1cccc(-c2cc(C(=O)Nc3ccc4c(c3)OCCO4)c3ccccc3n2)c1 | 18% | 29µM* | 5% | 13µM* | -20 | -1
O=C(NC1CCCc2ccccc21)C1(c2ccccc2)CC1 (stereo unspecified) | nt | nt | nt | nt | nt | -3
Cc1ccccc1-c1cccc(CN2CCN(C)C(CCO)C2)c1 (stereo unspecified) | 37%[1.91 µM] | -23% | -12% | 4% | -54* | 0
Clc1ccccc1CNc1n[nH]c(-c2cccs2)n1 | nt | nt | nt | nt | nt | -22
COc1ccccc1CNC(=O)c1cc(-c2ccccc2)nn1CC1CC(c2cccc([N+](=O)[O-])c2)=NO1 (stereo unspecified) | nt | 10µM* | nt | 15µM* | 23 | -5
N#CC1=C(N)Oc2n[nH]c(-c3ccc(F)cc3)c2C1c1cccnc1 (stereo unspecified) | 12% | ? | 0% | -3% | -2 | -1
